Active and inactive are the calls of the source. Calls come from the whole dose curve; as a rule, active = well fitted curve in the direction sought with a large enough effect; inconclusive = small, poorly fitted or top-dose-only effect, or another doubt; inactive = no such curve, though single readings can be large or run the other way.

The assay concerns the target alpha-glucosidase (Oryza sativa, rice) (UniProt Q653V4). The experiment in a line: Counterscreen for Glucocerebrosidase Inhibitors: qHTS Assay for Rice alpha-Glucosidase at pH 5.0 (AID 997). The conditions noted are these: rice alpha-glucosidase enzyme activity; series mostly up to 76.9 µM. The text has this: NIH Chemical Genomics Center [NCGC]
NIH Molecular Libraries Screening Centers Network [MLSCN]
PI Name: Zheng, Wei [NIH]
Alpha-glucosidase is responsible for hydrolysis of terminal, non-reducing 1,4-linked alpha-D-glucose residues with release of alpha-D-glucose. It is a lysosomal hydrolase that is required for the degradation of a small percentage (1-3%) of cellular glycogen in human. Deficiency of this enzyme results in glycogen-storage disease type II (GSDII), also referred to as Pompe disease, an autosomal recessive disorder. Structurally normal glycogen is accumulated in lysosomes and cytoplasm in affected patients, primarily in muscle tissues. Excessive glycogen storage within lysosomes may interrupt normal functioning of other organelles and leads to cellular injury. In turn, this leads to enlargement and dysfunction of the entire organ involved (eg, cardiomyopathy and muscle weakness).
It has reported that the improper folding and trafficking of alpha-glucosidase resulted from the genetic mutations may account for a significant number of Prope patients. […] We optimized this alpha-glucosidase assay in 1536-well plate format for identifying the novel small molecule inhibitors with the structures other than the sugar analogs in order to develop the new pharmacological chaperones.
NCGC Assay Protocol Summary:
This is a fluorogenic enzyme assay with 4-methylumbelliferyl-alpha-D-pyranoside as the substrate and rice alpha-glucosidase as the enzyme preparation. Upon the hydrolysis of this fluorogenic substrate, the resulting product, 1. 4-methyllumbelliferone, can be excited at 365 nm and emits at 440 nm which can be detected by a standard fluorescence plate reader. Data were normalized to the controls for basal activity (without enzyme) and 100% activity (with enzyme). In the AC50 values were determined from concentration-response data modeled with the standard Hill equation.
Assay buffer: 50 mM citric acid, 0.005% Tween-20, pH 5.0. (pH 5.0 is an optimal condition for this enzyme assay)
1536-well assay protocol for the human alpha-glucosidase:
(1) Add 2 ul/well of enzyme (4 nM final)
(2) Add 23 nL compounds in DMSO solution. The final titration was 0.7 nM to 77 uM.
(3) Add 1 ul of substrate (400 uM final)
(4) Incubate at room temperature for 20 min.
(5) Add 2 ul stop solution (1M NaOH and 1M Glycine mixture, pH 10)
(6) Detect the assay plate in a ViewLux plate reader (PerkinElmer) with Ex=365 nm and Em=440nm.
Keywords: Alpha-glucosidase, Prope Disease, pharmacological chaperone, chaperone therapy, high throughput screening, alpha-glucosidase inhibitor, MLSMR, MLSCN, NIH Roadmap, qHTS and NCGC
On the technique in general: A counterscreen serves to expose hits that act by an unwanted route or on another target.
On to `O=c1[nH]c2cc([N+](=O)[O-])c([N+](=O)[O-])cc2[nH]c1=O`, for which the result was inactive.
As for `NCCCS(=O)(=O)O`, the entry is “inactive”; as for `NCCCCCCCCCCN`, “inactive”; as for `CCCn1c(=O)c2[nH]c(-c3ccc(OCC(=O)NCCN)cc3)nc2n(CCC)c1=O`, “inactive”.
As for `O=C(O)c1cc(=O)c2c(Cl)cc(Cl)cc2[nH]1`, the entry is “inactive”; as for `N#C/C(=C\c1ccc(O)c(O)c1)C(=O)NCc1ccccc1`, “inactive”; as for `Ic1ccc(N2CCN(Cc3c[nH]c4ncccc34)CC2)cc1`, “inactive”.
To `C=C[C@H]1CN2CC[C@@H]1C[C@@H]2[C@@H](O)c1ccnc2ccc(OC)cc12` belongs “inactive”.
As to `C[C@@H](NC(=O)/C(C#N)=C/c1ccc(O)c(O)c1)c1ccccc1`, the call was inactive.
As for `CN1[C@@H]2CC[C@H]1CC(OC(c1ccccc1)c1ccccc1)C2` (stereo not given in full), the entry is “inactive”; as for `CC(=O)SCC[N+](C)(C)C`, “inactive”.
To `O=C(O)c1cc([N+](=O)[O-])ccc1NCCCc1ccccc1` belongs “inactive”; to `Oc1cc2c(cc1O)CN(C(=S)NCCc1ccc(Cl)cc1)CCC2`, “inactive”; to `O=c1[nH]c2cc(C(F)(F)F)ccc2n1-c1cc(C(F)(F)F)ccc1O`, “inactive”.
As for `CC1(C)CCC=[N+]1[O-]`, the entry is “inactive”; as for `COc1ccc(/C=C/C(=O)Nc2ccccc2C(=O)O)cc1OC`, “inactive”.
Take `C[N+]1(C)CCC(OC(=O)C(c2ccccc2)c2ccccc2)CC1`: the molecule was classed as inactive.
As for `Cn1cc(C2=C(c3ccc(Cl)cc3Cl)C(=O)NC2=O)c2ccccc21`, the entry is “inactive”; as for `CC(C)NC[C@H](O)COc1cccc2[nH]ccc12`, “inactive”; as for `N#C/C(=C\c1ccc(O)c(O)c1)C(=O)NCCCc1ccccc1`, “inactive”.
In the case of `O=C(c1cc(O)c(O)c([N+](=O)[O-])c1)c1ccccc1F`, the molecule was called inactive.
In the case of `CN1CCc2cc(NC(=O)Nc3cccnc3)ccc21`, the call was inactive.
To `O=c1[nH]c2cc(Cl)c(Cl)cc2[nH]c1=O` belongs “inactive”.
As for `COc1ccccc1CNCCCCCCNCCCCCCCCNCCCCCCNCc1ccccc1OC`, the outcome was inactive.
As for `O=Nc1ccc2oc(=O)ccc2c1`, the call was inactive.
For the molecule `O=C(Nc1ccccc1)c1cc([N+](=O)[O-])ccc1Cl`, the result was inactive.
To `Cc1cc(NC(=O)Nc2ccc3c(ccn3C)c2)sn1` belongs “inactive”; to `N[C@@H](CC(=O)O)C(=O)O`, “inactive”; to `CN1CCc2ccccc2Cc2[nH]c3ccccc3c2CC1`, “inactive”.
To `O=C(O)CC[C@@H](C(=O)O)N1C(=O)c2ccccc2C1=O` belongs “inactive”.
To `CC(C)(C=O)Cc1cc(C(C)(C)C)c(O)c(C(C)(C)C)c1` belongs “inactive”; to `COc1cc(OC)c(/C=C2/C(=O)Nc3ccccc32)c(OC)c1`, “inactive”; to `COc1ccccc1N1CCN(CCCCNS(=O)(=O)c2cccc3c(N(C)C)cccc23)CC1`, “inactive”.
Take `O=C(O)[C@@H]1C[C@@H](C(=O)O)N1`: the molecule was classed as inactive.
In the case of `Brc1c(Br)c(Br)c2n[nH]nc2c1Br`, the result was inactive.
As for `N[C@H](CCCP(=O)(O)O)C(=O)O`, the entry is “inactive”; as for `NC(N)=NC(=O)c1nc(Cl)c(N2CCCCCC2)nc1N`, “inactive”.
`c1cnc2c(c1)ccc1cccnc12`: the result was inactive.
As to `CCCN(CC1CC1)c1nc(C)nc(Nc2c(Cl)cc(Cl)cc2Cl)c1Cl`, the molecule was classed as inactive.
For `Cc1ccc(O)c(N=Nc2ccccc2)n1`, the call was inactive.

The record behind these values is PubChem BioAssay (NCATS).
